Compound activity deposited in PubChem by National Center for Advancing Translational Sciences (NCATS).
Hits are enriched below; roughly 19% of the tested compounds scored in any of these assays.
DT40 TDP1 no CPT – qHTS for Inhibitors of human tyrosyl-DNA phosphodiesterase 1 (TDP1): qHTS in cells in absence of CPT; DT40 Tdp1-/- hTDP1 cells, no CPT, ATP luminescence, 48 h; Potency, µM (series often up to 46.2 µM), usual class: inhibitors; hit rate 15% among 420,000; further: nearly all actives have a fitted effect of over 55% in size
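No-CPT arm: Tdp1-/-;hTDP1 DT40 cells (400/well) plus compounds, incubated ≥48 hr at 37 °C. Readout CellTiter-Glo luminescence.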
IL-1B inflam inh – qHTS for Inhibitors of Inflammasome Signaling: IL-1-beta AlphaLISA Primary Screen. activity change, % at 57.5 µM. THP-1 LPS/ATP IL-1B secretion, AlphaLISA, 16 h; hits give low values. hit rate 4.7% among 360,000; in the data active means activity change below about -50%; inconclusive means mostly about -30% to -49%
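THP-1 cells pretreated 1 hr with compounds (up to 57.5 uM final), then stimulated with LPS (250 ng/mL final) plus ATP (1.25 mM final); secreted IL-1B measured by AlphaLISA after 16 hr, decreased signal indicating inhibition.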
TDP1 inh – qHTS Assay for Inhibitors of Tyrosyl-DNA Phosphodiesterase (TDP1). Tyrosyl-DNA phosphodiesterase 1 (Homo sapiens), Q9NUW8. recombinant TDP1, AlphaScreen DNA substrate cleavage. hit rate 0.28% among 350,000. Potency, µM (top dose mostly 130 µM), most hits filed as inhibitors; further: nearly all actives have a fitted effect of over 40% in size
Target sequence (Q9NUW8 whole entry, looked up): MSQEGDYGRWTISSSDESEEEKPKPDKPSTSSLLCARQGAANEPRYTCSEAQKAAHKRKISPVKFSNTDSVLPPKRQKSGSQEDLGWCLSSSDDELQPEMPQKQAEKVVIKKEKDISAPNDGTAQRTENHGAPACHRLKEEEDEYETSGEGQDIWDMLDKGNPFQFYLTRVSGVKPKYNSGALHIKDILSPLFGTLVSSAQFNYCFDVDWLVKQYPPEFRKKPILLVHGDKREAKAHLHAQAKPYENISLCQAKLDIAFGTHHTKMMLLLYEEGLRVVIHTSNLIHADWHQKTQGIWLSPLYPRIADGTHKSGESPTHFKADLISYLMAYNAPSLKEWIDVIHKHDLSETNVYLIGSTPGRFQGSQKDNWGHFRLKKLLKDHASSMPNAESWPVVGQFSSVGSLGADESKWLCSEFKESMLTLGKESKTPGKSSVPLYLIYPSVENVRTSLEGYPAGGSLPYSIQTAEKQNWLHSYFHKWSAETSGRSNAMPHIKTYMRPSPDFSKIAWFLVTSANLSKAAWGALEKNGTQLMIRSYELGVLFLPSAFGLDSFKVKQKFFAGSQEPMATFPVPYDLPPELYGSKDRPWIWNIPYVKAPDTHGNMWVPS
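Steps: enzyme plus compound, 15 min RT; add biotin/phosphotyrosine-FITC oligonucleotide (15 nM final), react 5 min; add donor/acceptor beads (10 ug/ml final), 10 min; read AlphaScreen. Tdp1 at 1 nM final.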
Giardia kill – Small Molecules that selectively kill Giardia lamblia: qHTS; Giardia lamblia trophozoite viability; activity change, % at 7.66 µM, hits read low; hit rate 0.15% among 340,000; in the data active means activity change below about -80%; inconclusive means between about -30% and that limit;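 further: parasites exposed to compound for two days anaerobically before the ATP read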
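ATP-content bioluminescence gauges trophozoite survival. Cells (100/well) receive compound and incubate anaerobically for 48 hrs at 37 deg C; detection reagent follows for 15-30 min at room temperature.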
ELG1 DNA repair – qHTS screen for small molecules that inhibit ELG1-dependent DNA repair in human embryonic kidney (HEK293T) cells expressing luciferase-tagged ELG1. HEK293T ELG1-luciferase reporter, luminescence, 16 h; DNA damage induced by 5-fluorouridine. hit rate 2.3% among 330,000. Potency, µM (doses to about 46.1 µM), actives largely listed as inhibitors. AID 504467, 2011; further: nearly all actives have a fitted effect of over 55% in size
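DMSO vehicle served as the neutral condition. Each well held 2,000 cells given 5-fluorouridine plus compound; after 16 hr at 37 °C/5% CO2, ONE-Glo was added and luciferase measured 30 min later.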
DT40 TDP1 CPT – qHTS for Inhibitors of human tyrosyl-DNA phosphodiesterase 1 (TDP1): qHTS in cells in presence of CPT. Potency, µM (series often up to 46.2 µM), hits mostly inhibitors. hit rate 12% among 420,000. chicken DT40 Tdp1-/-;hTDP1 cells + 20 nM CPT, ATP luminescence, 48 h; further: nearly all actives have a fitted effect of over 55% in size
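Chicken DT40 Tdp1-/- cells complemented with human TDP1, 400 cells/well, exposed to compounds plus 20 nM camptothecin for at least 48 h at 37 C; viability read as ATP content by CellTiter-Glo luminescence.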
Numbers stand for hits; n = inactive; u = inconclusive; x = not tested or not shown; [ ] = another dose, or the depositor's remark. Unless noted, the call rests on the fitted dose curve; in most records, active means well fitted curve in the direction sought with a large enough effect; inconclusive means small, poorly fitted or top-dose-only effect, or another doubt; inactive means no such curve, though single readings can be large; an effect the other way counts as inactive or inconclusive.

SMILES	DT40 TDP1 no CPT	IL-1B inflam inh	TDP1 inh	Giardia kill	ELG1 DNA repair	DT40 TDP1 CPT
COc1ccccc1CN(Cc1cc2cc(C)cc(C)c2[nH]c1=O)Cc1nnnn1CC1CCCO1 (configuration not stated)	23.1µM	n	n	n	u	u
Cc1cc2nnc(SCC(=O)Nc3ccc(Cl)cc3)n2c(N)n1	n	n	n	n	n	n
COc1ccc(CNC(=O)c2sc(=O)n(Cc3cc(C(C)=O)ccc3OC)c2C)cc1	13µM	n	x	x	x	23µM
COc1cccc(NC(=S)N2CCCC2c2ccc(OC)c(OC)c2)c1 (configuration not stated)	29.1µM	n	n	n	n	n
CC(O)CC(=O)NOCc1ccccc1 (configuration not stated)	n	n	x	n	n	n
COC(=O)CCCn1c(C)cc(C(=O)CCl)c1C	10µM	-93	n	n	n	6.5µM
CN(C1CCCCC1)S(=O)(=O)c1ccc2c(c1)c(=O)c(C(=O)N1CCN(c3ccccc3F)CC1)cn2C	n	x	n	x	x	n
Cc1ccc(NC(=S)NCCc2ccccc2)nc1	5.8µM	n	n	n	u	u
COc1ccc(-c2cc3ccc(O)c(CN4CCN(C)CC4)c3oc2=O)cc1OC	u	x	n	x	x	u
C[C@]12CC[C@H](O)CC1=CCC1C2CC[C@@]2(C)C1CC[C@@H]2NC(=O)[C@@H](N)Cc1ccccc1 (some centres not stated)	20.6µM	-96.4	n	n	n	u
Cc1ccc(-c2nnn3c2nc(NC2CCC(C)CC2)c2ccccc23)cc1 (configuration not stated)	u	x	n	x	x	n
O=S(=O)(NCc1ccncc1)c1ccc(Br)s1	2.6µM	n	n	n	u	1.8µM
CNC(=O)c1ccc(-c2cc3onc(-c4ccccc4)c3c(=O)n2C)cc1	23.1µM	n	n	n	u	18.4µM
COc1cc(NC(=O)C(C)Oc2ccccc2)c(OC)cc1NC(=O)c1ccccc1 (configuration not stated)	u	n	n	n	15µM	21µM
O=C(N/C=C/n1cnc2cc(C(F)(F)F)ccc21)c1ccccc1	n	n	n	n	n	n
CCOc1cc(C(=O)Nc2ccc(-c3nc4cc(C)ccc4o3)cc2)cc(OCC)c1OCC	9.2µM	x	n	x	x	12µM
N#Cc1ccc(CSc2nnc(-c3ccncc3)n2CCc2ccccc2)cc1	u	n	n	n	23µM	n
CC(=O)c1cccc(OC(=O)Oc2cccc(C(C)=O)c2)c1	n	n	x	n	x	u
CCOC(=O)C1CCN(Cc2ccc(C(=O)OC)cc2)CC1	n	n	n	n	n	n
C[C@H](NC(=O)[C@@H](N)Cc1ccc(O)cc1)C(=O)NCC(=O)N[C@H]1CSSC[C@@H](C(=O)O)NC(=O)[C@H](CO)NC(=O)[C@H]([C@@H](C)O)NC(=O)[C@H](Cc2ccccc2)NC(=O)[C@H]([C@@H](C)O)NC(=O)[C@H](CCCCN)NC(=O)[C@H](Cc2c[nH]c3ccccc23)NC(=O)[C@H](Cc2ccccc2)NC(=O)[C@H](Cc2ccccc2)NC(=O)[C@H](CC(N)=O)NC(=O)[C@H](CCCCN)NC1=O	x	x	n	x	x	x
COc1ccc(NC(=O)C2(C)Cc3c(-c4cccc(C(F)(F)F)c4)ccnc3O2)cn1 (configuration not stated)	2.9µM	n	x	x	x	5.2µM
CCCCN(C(=O)CCC(=O)Nc1cc(C)on1)C(C(=O)NC1CCCC1)c1cccc(OC)c1 (configuration not stated)	u	n	n	n	n	8.2µM
Cc1ccc([C@H]2C[C@@H](n3cc(-c4ccc(F)cc4)nn3)[C@H](O)CN2C(=O)c2cccs2)cc1	15µM	n	x	x	x	18µM
Cc1cc(C)c2c(=O)n3c(nc2c1)C(Cc1ccc(O)cc1)NC(=O)c1cccnc1-3 (configuration not stated)	18.4µM	n	x	x	x	u
CC(=O)C1C=CC(C)(C(=O)O)C2C=C(C)C(=O)C(C)(O)C12 (configuration not stated)	n	n	x	n	x	n
SMILES	DT40 TDP1 no CPT	IL-1B inflam inh	TDP1 inh	Giardia kill	ELG1 DNA repair	DT40 TDP1 CPT
O=C(COc1ccc(Cl)cc1Cl)NCc1ccncc1	n	n	n	n	n	n
CCCCn1nc2cc(C(=O)NCC34CC5CC(CC(C5)C3)C4)ccc2c1OCC	16µM	n	n	n	u	u
S=C(NCCCc1cnc[nH]1)NCCCN(Cc1ccc(Cl)cc1)c1ccc(-c2ccccc2)cn1	n	x	x	n	x	u
O=C(CC1Sc2ccccc2NC1=O)NNc1ccc(Cl)cc1Cl (configuration not stated)	u	-58	x	n	x	u
CC(C)(CO)CN1CCC(n2nccc2NC(=O)C2CCCC2)CC1	n	n	n	n	n	n
CC1CCN(CCOCCSc2ccc(Cl)cc2)CC1	18µM	n	n	n	n	u
Cc1cccc(C(=O)OCc2cc(=O)n3ccsc3n2)c1	n	x	n	x	x	n
Cc1ccc(N2C(=O)N(CC(=O)N3c4ccccc4CC3C)C(=O)C2C)cc1 (configuration not stated)	n	n	n	n	n	n
COc1ccc(NC(=O)CC2(CC(=O)O)CCCC2)cn1	n	n	n	n	n	n
O=C(CN1C(=O)c2ccccc2C1=O)N1CCN(C2c3ccccc3-c3ccccc32)CC1	n	n	n	n	16.4µM	n
CN(C)CC(CCC(CN(C)C)C(=O)c1ccccc1)C(=O)c1ccccc1 (configuration not stated)	1.6µM	-100	n	n	u	1.5µM
COc1ccc(-c2cc(=O)oc3cc(OC(=O)C4CCCCC4)c(Cl)cc23)cc1	u	n	n	u	3.26µM	23.1µM
C=CCC(C(=O)OC)(C(=O)OC)c1ccccc1[N+](=O)[O-]	n	n	n	n	n	n
CC(C)(C)c1cc(N2CCOCC2)n2ncc(-c3ccc(Cl)cc3)c2n1	13µM	n	x	n	u	u
Cc1ccc(OCc2ccc(-c3nc(C#N)c(NCc4ccccc4Cl)o3)o2)cc1	u	x	n	x	x	u
CC(=O)c1cccc(N(C(=O)CNC(=O)c2ccco2)C(C(=O)NCC2CCCO2)c2ccccc2)c1 (configuration not stated)	n	n	n	n	n	n
Oc1c(/C=N/Nc2cccc3cccnc23)ccc2ccccc12	u	n	n	n	u	u
CC(=O)c1c(C)nc2sc3c(=N)n(N)cnc3c2c1-c1ccc(Cl)cc1	u	n	n	n	u	n
